Results: PubChem BioAssay (Tox21)
Values joined by “and” are separate entries in the source; they are usually repeats but may differ in a detail not shown here. Identical values can stand only once. Inconclusive results are not listed. Active and inactive are the calls of the source. Unless noted, the call rests on the fitted dose curve; in most records, active means well fitted curve in the direction sought with a large enough effect in the repeat runs; inconclusive means weak or mixed curves; inactive means no such curve, though single readings can be large; an effect the other way counts as inactive or inconclusive.

What was measured:
[1] = qHTS assay for small molecule agonists of the p53 signaling pathway (AID 651631; calls by dose curve; further: nearly all actives have a fitted effect of over 15% in size)
Method in brief: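 Agonist mode screen using a stably integrated beta-lactamase gene under p53 response elements in HCT-116 cells. Compound exposure lasts 16 h at 37 °C; fluorescence intensity is measured following 2 h FRET substrate loading.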

[2] = qHTS assay for small molecules that induce genotoxicity in human embryonic kidney cells expressing luciferase-tagged ATAD5 (AID 651632); further: nearly all actives have a fitted effect of over 15% in size
Method in brief: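 HEK293T cells carrying a luciferase reporter tagged to ATAD5 were exposed to compound or DMSO vehicle for 16 hr at 37C, 5% CO2. Amplite was added, and after 30 min at room temperature luciferase activity was read as a marker of ATAD5 induction.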

[3] = qHTS assay for small molecules that induce genotoxicity in human embryonic kidney cells expressing luciferase-tagged ATAD5 - cell viability (AID 651634; calls by dose curve; further: nearly all actives have a fitted effect of over 25% in size)
Method in brief: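 HEK293T cells expressing luciferase-tagged ATAD5 were exposed to compound or DMSO for 15.5 hr at 37C, 5% CO2. Viability was then read as live-cell protease activity by CellTiter-Fluor fluorescence after 30 min at 37C.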

[4] = qHTS assay for small molecule disruptors of the mitochondrial membrane potential - cell viability (AID 720634; calls by dose curve;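 further: human HepG2 liver cancer cells; series mostly up to about 83 µM; nearly all actives have a fitted effect of over 20% in size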)
Method in brief: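 HepG2 cells seeded overnight at 37 C, then exposed to compound or DMSO for 1 hr at 37 C, 5% CO2. m-MPI dye added, then CellTiter-Glo for 30 min at room temperature; viability read as ATP luminescence.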

[5] = qHTS assay for small molecule disruptors of the mitochondrial membrane potential (AID 720635); further: potency means the concentration at half of the fitted maximal effect
Method in brief: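 HepG2 cells (2,000/well) attached overnight at 37C, then took compound for 1 hr at 37C, 5% CO2. Mito-MPS dye was added for 30 min; fluorescence was read at 490/535 nm (monomers) and 540/590 nm (aggregates).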

[6] = qHTS assay to test for compound auto fluorescence at 590 nm (red) in HepG2 cells (AID 720674)
Method in brief: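 Rose Bengal sodium served as the red fluorophore standard. HepG2 monolayers (overnight attachment, MEM with 10% FBS) were exposed to test compounds for 1 hr at 37 C and read at Ex 540/Em 590 nm.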

[7] = qHTS assay to test for compound auto fluorescence at 535 nm (green) in HepG2 cells (AID 720675)
[8] = qHTS assay to test for compound auto fluorescence at 460 nm (blue) in HEK293 cells (AID 720678)
Method in brief: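 HEK293 cells (2,000/well, medium with 10% dialyzed FBS) attached 4-5 hr, then exposed to compound overnight at 37C, 5% CO2. Blue fluorescence read at 405/460 nm, with triamterene as reference fluorophore.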

[9] = qHTS assay to test for compound auto fluorescence at 590 nm (red) in HEK293 cells (AID 720679)
Method in brief: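 HEK293 cells (2,000/well, 10% dialyzed FBS) attached 4-5 hr, then dosed with compound or DMSO and incubated overnight at 37C, 5% CO2. Red fluorescence read at 540/590 nm, Rose Bengal sodium as reference fluorophore.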

[10] = qHTS assay for small molecule agonists of the p53 signaling pathway - cell viability (AID 651633; calls by dose curve;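 further: p53RE-bla HCT reporter cells with a stable beta-lactamase p53 reporter; series mostly up to about 83 µM; nearly all actives have a fitted effect of over 30% in size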)
Method in brief: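 p53RE-bla cells, seeded at 4,000 per well and rested 5 h at 37 C/5% CO2, received compounds in DMSO for 16 h at 37 C. CellTiter-Glo was then added, and luminescence was read after 30 min at room temperature to gauge cytotoxicity.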
On the % scale 0 is the no-effect control and ±100 the full control effect.

O=S(=O)(O)c1cccc2ccccc12
inactive: Potency [1] | Potency [2] | Potency [3] | outcome [4] | Potency [5] | outcome [6] | outcome [7] | outcome [8] | outcome [9]

CC(=O)c1cnccn1
inactive: Potency [1] | Potency [2] | Potency [3] | outcome [4] | Potency [5] | outcome [6] | outcome [7] | outcome [9]

C=CCCCCCCCCC(=O)OCC
inactive: Potency [1] | Potency [2] | Potency [10] | Potency [3] | outcome [4] | outcome [7] | outcome [8] | outcome [9]

CN1CC(=O)N/C1=N/C(=O)Nc1cccc(Cl)c1
active: Potency [5] 21.1 µM and 26.6 µM
inactive: Potency [1] | Potency [2] | Potency [10] | Potency [3] | outcome [6] | outcome [8] | outcome [9]

CCOC(=O)CCC(=O)OCC
inactive: Potency [1] | Potency [2] | Potency [10] | Potency [3] | outcome [6] | outcome [7] | outcome [8] | outcome [9]

CCC(=O)OCc1ccccc1
inactive: Potency [1] | Potency [2] | Potency [10] | Potency [3] | outcome [4] | outcome [6] | outcome [7] | outcome [9]

CCN[C@@H]1C[C@H](N)[C@@H](OC2OC(CN)=CCC2N)[C@H](O)[C@H]1O[C@H]1OC[C@](C)(O)[C@H](NC)[C@H]1O (stereo partly specified)
inactive: Potency [1] | Potency [2] | Potency [10] | Potency [3] | Potency [5] | outcome [6] | outcome [7] | outcome [8] | outcome [9]

OCCc1ccccn1
inactive: Potency [1] | Potency [2] | Potency [10] | Potency [3] | outcome [4] | outcome [6] | outcome [7] | outcome [8] | outcome [9]

CC(C)CCCO
inactive: Potency [1] | Potency [2] | Potency [10] | Potency [3] | outcome [4] | outcome [6] | outcome [7] | outcome [9]

CC/C=C\CCOC(C)OCC (stereo unspecified)
inactive: Potency [1] | Potency [2] | Potency [10] | Potency [3] | Potency [5] | outcome [6] | outcome [8] | outcome [9]

C[C@@H]1C[C@H]2[C@@H]3C[C@H](F)C4=CC(=O)C(Cl)=C[C@]4(C)[C@@]3(F)[C@@H](O)C[C@]2(C)[C@@]1(O)C(=O)CO
inactive: Potency [1] | Potency [2] | Potency [10] | Potency [3] | outcome [4] | outcome [7] | outcome [8] | outcome [9]

C[N+]1(CC2COC(c3ccccc3)(c3ccccc3)O2)CCCCC1 (stereo unspecified)
inactive: Potency [1] | Potency [2] | Potency [3] | outcome [4] | Potency [5] | outcome [6] | outcome [7] | outcome [8] | outcome [9]

CCCCCCC1CCC(=O)O1 (stereo unspecified)
inactive: Potency [1] | Potency [2] | Potency [3] | outcome [4] | outcome [6] | outcome [7] | outcome [8] | outcome [9]

COCCOC[C@H](CC1(C(=O)NC2CCC(C(=O)O)CC2)CCCC1)C(=O)Oc1ccc2c(c1)CCC2 (stereo partly specified)
inactive: Potency [1] | Potency [2] | Potency [10] | Potency [3] | Potency [5] | outcome [6] | outcome [7] | outcome [8] | outcome [9]

CC(C)(C)C(=O)c1ccccc1
inactive: Potency [1] | Potency [2] | Potency [10] | Potency [3] | Potency [5] | outcome [6] | outcome [8] | outcome [9]

CCN1CCOCC1
inactive: Potency [1] | Potency [2] | Potency [3] | outcome [4] | Potency [5] | outcome [6] | outcome [8] | outcome [9]

CCC(C)(CCCC(C)C)OC(C)=O (stereo unspecified)
inactive: Potency [1] | Potency [2] | Potency [3] | outcome [4] | Potency [5] | outcome [6] | outcome [8] | outcome [9]

CC(=O)C1CCCCC1=O (stereo unspecified)
inactive: Potency [1] | Potency [2] | Potency [10] | Potency [3] | outcome [6] | outcome [8] | outcome [9]

Cc1ccc(C(=O)c2ccc(CC(=O)O)n2C)cc1
inactive: Potency [1] | Potency [2] | Potency [10] | Potency [3] | outcome [4] | fluorescence, % of fluorescein control [7] 0.0458% [at 18.6 µM] | fluorescence, % of triamterene [8] -0.184% [at 18.6 µM] | fluorescence, % of fluorescent control [9] 0.256% [at 18.6 µM]

C=C(C)C(=O)OCCOCCOCCOCCOC(=O)C(=C)C
inactive: Potency [1] | Potency [2] | Potency [3] | outcome [4] | outcome [6] | outcome [7] | outcome [8] | outcome [9]

OCCCCCO
inactive: Potency [1] | Potency [2] | Potency [10] | Potency [3] | outcome [6] | outcome [7] | outcome [8] | outcome [9]

Cc1ccc(C(=O)Nc2ccc(S(=O)(=O)O)c3cc(S(=O)(=O)O)cc(S(=O)(=O)O)c23)cc1NC(=O)c1cccc(NC(=O)Nc2cccc(C(=O)Nc3cc(C(=O)Nc4ccc(S(=O)(=O)O)c5cc(S(=O)(=O)O)cc(S(=O)(=O)O)c45)ccc3C)c2)c1
inactive: Potency [1] | Potency [2] | Potency [10] | Potency [3] | outcome [4] | outcome [7] | outcome [8] | outcome [9]

COc1cc(C(=O)NCc2ccc(OCCN(C)C)cc2)cc(OC)c1OC
inactive: Potency [1] | Potency [2] | Potency [3] | outcome [4] | Potency [5] | fluorescence, relative to Rose Bengal [6] 1.14% [at 18.6 µM] | fluorescence, % of fluorescent control [9] -0.334% [at 18.6 µM]

C=COC(=O)C(C)(CC)CCC(C)C (stereo unspecified)
inactive: Potency [1] | Potency [2] | Potency [10] | Potency [3] | outcome [6] | outcome [7] | outcome [8] | outcome [9]

CCOC(=O)C1=NOC(c2ccccc2)(c2ccccc2)C1
inactive: Potency [1] | Potency [2] | Potency [3] | outcome [4] | outcome [6] | outcome [7] | outcome [8] | outcome [9]

COc1cc(C)nc(-n2nc(C)cc2OC)n1
inactive: Potency [1] | Potency [10] | Potency [3] | outcome [4] | Potency [5] | fluorescence, % of fluorescein control [7] 0.0331% [at 18.6 µM] | fluorescence, % of triamterene [8] 0.0208% [at 18.6 µM] | fluorescence, % of fluorescent control [9] -0.0061% [at 18.6 µM]
